# Laboratory results from PubChem BioAssay (EPA / NIEHS).
# Results filed as inconclusive are left out. Active and inactive are the calls of the source. The calls were made as follows: active = hit-call score of the fitted dose curve at least 0.9, where 1 is the maximum; inconclusive = response in the unintended direction; inactive = score below 0.9.
# Legend:
# [1] = biological target: Estrogen receptor (Homo sapiens) (UniProt P03372); assay: OT_ER_ERaERa_0480: Odyssey Thera (OT) 8-hour HEK293T Protein-Complementation Assay for Estrogen Receptor-alpha/-alpha Homodimer (AID 2283351);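 also: rise in fluorescence from reassembled reporter fragments on ERα LBD homodimer in nucleus or whole cell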
# Sequence of Estrogen receptor (Homo sapiens) (P03372 whole entry, looked up, the tested form may be a part): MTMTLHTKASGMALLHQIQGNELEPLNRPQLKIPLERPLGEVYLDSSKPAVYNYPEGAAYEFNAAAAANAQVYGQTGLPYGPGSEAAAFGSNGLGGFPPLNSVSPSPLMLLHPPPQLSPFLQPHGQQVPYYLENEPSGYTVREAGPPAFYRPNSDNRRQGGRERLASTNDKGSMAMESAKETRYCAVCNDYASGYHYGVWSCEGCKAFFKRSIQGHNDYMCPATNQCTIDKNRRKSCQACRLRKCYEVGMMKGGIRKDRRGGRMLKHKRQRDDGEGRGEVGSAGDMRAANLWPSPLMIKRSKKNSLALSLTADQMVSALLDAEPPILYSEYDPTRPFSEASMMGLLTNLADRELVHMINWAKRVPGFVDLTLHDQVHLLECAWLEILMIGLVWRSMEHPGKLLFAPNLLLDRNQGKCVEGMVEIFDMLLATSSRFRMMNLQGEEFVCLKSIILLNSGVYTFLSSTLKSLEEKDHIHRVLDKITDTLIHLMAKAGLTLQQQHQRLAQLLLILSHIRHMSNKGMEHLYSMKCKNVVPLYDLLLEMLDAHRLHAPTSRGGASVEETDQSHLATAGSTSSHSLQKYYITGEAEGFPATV
# Outline: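 HEK293T cells stably expressing the human ERα ligand-binding domain (aa 310-547) as a homodimer PCA were dosed with compound for 8 h. Gain of fluorescence intensity versus DMSO vehicle was read by laser scanning cytometry.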
# PGR (gene 5241) = PGR (gene 5241) (UniProt P06401); assay: NVS_NR_hPR: NovaScreen (NVS) Nuclear Receptor Binding Assay for human Progestron Receptor (PR) (AID 2283360);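 also: active means loss of bound radioligand signal versus DMSO baseline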
# Sequence of PGR (gene 5241) (P06401 whole entry, looked up): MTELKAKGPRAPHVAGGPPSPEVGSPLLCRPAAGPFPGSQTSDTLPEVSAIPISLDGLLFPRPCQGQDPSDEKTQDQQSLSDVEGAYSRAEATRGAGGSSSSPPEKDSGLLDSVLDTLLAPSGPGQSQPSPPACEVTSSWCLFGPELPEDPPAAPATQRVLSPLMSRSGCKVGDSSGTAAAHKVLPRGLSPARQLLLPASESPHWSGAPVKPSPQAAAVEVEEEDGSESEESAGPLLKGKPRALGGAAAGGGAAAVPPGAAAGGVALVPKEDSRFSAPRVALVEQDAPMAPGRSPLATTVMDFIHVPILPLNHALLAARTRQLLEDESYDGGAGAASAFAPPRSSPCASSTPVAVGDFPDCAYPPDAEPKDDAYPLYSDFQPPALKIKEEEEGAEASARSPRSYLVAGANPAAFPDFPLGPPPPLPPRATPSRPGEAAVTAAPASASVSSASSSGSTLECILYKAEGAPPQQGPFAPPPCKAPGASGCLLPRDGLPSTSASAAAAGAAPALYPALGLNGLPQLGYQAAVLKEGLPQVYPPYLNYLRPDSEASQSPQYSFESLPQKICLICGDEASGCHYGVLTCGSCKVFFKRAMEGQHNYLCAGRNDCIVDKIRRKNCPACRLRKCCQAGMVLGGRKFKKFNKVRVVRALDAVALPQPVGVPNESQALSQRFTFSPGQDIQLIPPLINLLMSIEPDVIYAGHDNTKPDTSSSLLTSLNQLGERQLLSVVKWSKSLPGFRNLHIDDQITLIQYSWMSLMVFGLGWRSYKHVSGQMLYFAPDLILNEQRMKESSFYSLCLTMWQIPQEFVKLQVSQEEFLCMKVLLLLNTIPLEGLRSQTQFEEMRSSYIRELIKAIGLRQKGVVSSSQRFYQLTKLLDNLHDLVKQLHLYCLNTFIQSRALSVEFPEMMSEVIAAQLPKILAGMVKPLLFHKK
# Outline: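 Radioligand competition binding on receptor extracted from T47D cells, read by scintillation counting 18 h after dosing. Loss of signal versus DMSO; primary screen in duplicate at 25 uM, actives followed in concentration series.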
# [2] = biological target: T1, Estrogen receptor (Homo sapiens) + Estrogen receptor beta (Homo sapiens) (UniProt P03372+Q92731); assay: OT_ER_ERaERb_0480: Odyssey Thera (OT) 8-hour HEK293T Protein-Complementation Assay for Estrogen Receptor-alpha/-beta Heterodimer (AID 2283352)
# T1 sequence (P03372 whole entry, looked up, the tested form may be a part): as the sequence (P03372 whole entry, looked up, the tested form may be a part) above
# T1 sequence (Q92731 whole entry, looked up, the tested form may be a part): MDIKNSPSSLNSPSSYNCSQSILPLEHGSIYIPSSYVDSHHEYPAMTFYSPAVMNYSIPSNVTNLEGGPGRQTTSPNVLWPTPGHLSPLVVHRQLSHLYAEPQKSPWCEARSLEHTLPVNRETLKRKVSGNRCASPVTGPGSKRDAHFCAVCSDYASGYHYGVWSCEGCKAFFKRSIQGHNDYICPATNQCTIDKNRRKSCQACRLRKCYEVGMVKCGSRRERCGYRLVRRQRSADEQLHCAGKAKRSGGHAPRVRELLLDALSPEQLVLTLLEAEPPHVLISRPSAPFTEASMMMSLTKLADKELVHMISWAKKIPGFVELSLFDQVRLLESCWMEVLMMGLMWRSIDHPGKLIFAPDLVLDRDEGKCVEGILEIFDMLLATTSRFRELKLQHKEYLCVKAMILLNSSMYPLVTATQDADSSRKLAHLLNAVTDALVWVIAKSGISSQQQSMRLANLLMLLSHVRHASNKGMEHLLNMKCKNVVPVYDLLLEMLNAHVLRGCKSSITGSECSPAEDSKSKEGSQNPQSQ
# Outline: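 Human HEK293T cells were treated for 8 hours and receptor heterodimerisation was detected through reconstitution of a fluorescent reporter split between ER-alpha and ER-beta ligand-binding domains. Activity was analysed as gain of signal against DMSO.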
# [3] = biological target: T1, Estrogen receptor (Homo sapiens) + Estrogen receptor beta (Homo sapiens); assay: OT_ER_ERaERb_1440: Odyssey Thera (OT) 24-hour HEK293T Protein-Complementation Assay for Estrogen Receptor-alpha/-beta Homodimer (AID 2283356);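 also: heteromer of ER alpha and ER beta binding domains; hits raise reporter fluorescence and both agonists and antagonists give an increase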
# Outline: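 24 h exposure; HEK293T PCA cells with ERα/ERβ LBD fragments; signal rise in nuclear or whole-cell fluorescence over vehicle.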
# [4] = biological target: Estrogen receptor beta (Homo sapiens) (UniProt Q92731); assay: OT_ER_ERbERb_0480: Odyssey Thera (OT) 8-hour HEK293T Protein-Complementation Assay for Estrogen Receptor-beta/-beta Homodimer (AID 2283357);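 also: active means signal gain over DMSO baseline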
# Sequence of Estrogen receptor beta (Homo sapiens) (Q92731 whole entry, looked up, the tested form may be a part): as above
# Outline: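 Fluorescence intensity, nuclear for agonists and nuclear plus cytoplasmic for antagonists, was quantified by laser scanning cytometry versus vehicle after 8 h treatment. The cells were HEK293T stably carrying ER beta LBD fragment-complementation partners.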
# [5] = biological target: Androgen Receptor/SRC-1 Co-activator, AR (gene 367) (UniProt P10275); assay: OT_AR_ARSRC1_0960: Odyssey Thera (OT) 16-hour HEK293T Protein-Complementation Assay for Androgen Receptor/SRC-1 Co-activator (AID 2283353);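 also: actives raise the signal above DMSO so potency reflects increased AR and SRC-1 complex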
# Sequence of Androgen Receptor/SRC-1 Co-activator, AR (gene 367) (P10275 whole entry, looked up, the tested form may be a part): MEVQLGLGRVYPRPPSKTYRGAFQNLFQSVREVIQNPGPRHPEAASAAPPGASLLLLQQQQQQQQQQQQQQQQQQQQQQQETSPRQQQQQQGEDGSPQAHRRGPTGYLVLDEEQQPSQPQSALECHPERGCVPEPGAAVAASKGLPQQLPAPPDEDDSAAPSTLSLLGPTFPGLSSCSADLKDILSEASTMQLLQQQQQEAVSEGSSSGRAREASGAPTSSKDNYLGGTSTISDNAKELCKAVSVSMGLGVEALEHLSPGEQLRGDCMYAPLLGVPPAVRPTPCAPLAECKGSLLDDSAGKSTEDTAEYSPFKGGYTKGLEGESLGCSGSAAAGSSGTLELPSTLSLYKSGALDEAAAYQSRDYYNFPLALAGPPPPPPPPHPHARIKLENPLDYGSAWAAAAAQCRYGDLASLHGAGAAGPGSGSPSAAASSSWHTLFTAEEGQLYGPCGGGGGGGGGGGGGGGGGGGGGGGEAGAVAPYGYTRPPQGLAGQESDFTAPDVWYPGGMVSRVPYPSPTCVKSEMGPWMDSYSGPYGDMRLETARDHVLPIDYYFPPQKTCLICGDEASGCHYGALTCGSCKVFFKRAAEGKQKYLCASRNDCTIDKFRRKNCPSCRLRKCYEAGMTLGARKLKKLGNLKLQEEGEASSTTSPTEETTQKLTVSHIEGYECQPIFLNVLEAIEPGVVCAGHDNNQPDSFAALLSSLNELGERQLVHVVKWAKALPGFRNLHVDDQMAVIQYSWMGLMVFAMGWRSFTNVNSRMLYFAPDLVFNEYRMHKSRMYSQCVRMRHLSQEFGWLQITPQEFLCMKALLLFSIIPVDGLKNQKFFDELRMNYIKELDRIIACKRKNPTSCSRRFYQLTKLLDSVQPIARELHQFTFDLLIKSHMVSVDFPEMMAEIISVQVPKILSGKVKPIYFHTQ
# Outline: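 HEK293T cells stably expressing AR and SRC-1 fused to split Venus YFP fragments via (Gly4Ser)2 linkers were dosed for 16 h. Nuclear/cytoplasmic fluorescence ratio at 488 nm, ≥400 cells per image, fitted for gain of signal versus DMSO.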
# [6] = biological target: Androgen Receptor/SRC-1 Co-activator, AR (gene 367) (UniProt P10275); assay: OT_AR_ARSRC1_0480: Odyssey Thera (OT) 8-hour HEK293T Protein-Complementation Assay for Androgen Receptor/SRC-1 Co-activator (AID 2283354);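 also: hits raise the complementation signal above DMSO so AC50 marks enhancers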
# Outline: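 HEK293T cells stably expressing AR and SRC-1 fused to Venus YFP fragments, imaged 8 h after dosing. Complementation fluorescence scored as nuclear/cytoplasmic ratio at 488 nm in at least 400 cells per image; gain fitted versus DMSO.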
# [7] = biological target: Retinoic acid receptor alpha (Homo sapiens) (UniProt P10276); assay: NVS_NR_hRAR_Antagonist: NovaScreen (NVS) Nuclear Receptor Binding Assay for human Retinoic Acid Alpha Receptor Antagonism (RAR) (AID 2283358)
# Sequence of Retinoic acid receptor alpha (Homo sapiens) (P10276 whole entry, looked up): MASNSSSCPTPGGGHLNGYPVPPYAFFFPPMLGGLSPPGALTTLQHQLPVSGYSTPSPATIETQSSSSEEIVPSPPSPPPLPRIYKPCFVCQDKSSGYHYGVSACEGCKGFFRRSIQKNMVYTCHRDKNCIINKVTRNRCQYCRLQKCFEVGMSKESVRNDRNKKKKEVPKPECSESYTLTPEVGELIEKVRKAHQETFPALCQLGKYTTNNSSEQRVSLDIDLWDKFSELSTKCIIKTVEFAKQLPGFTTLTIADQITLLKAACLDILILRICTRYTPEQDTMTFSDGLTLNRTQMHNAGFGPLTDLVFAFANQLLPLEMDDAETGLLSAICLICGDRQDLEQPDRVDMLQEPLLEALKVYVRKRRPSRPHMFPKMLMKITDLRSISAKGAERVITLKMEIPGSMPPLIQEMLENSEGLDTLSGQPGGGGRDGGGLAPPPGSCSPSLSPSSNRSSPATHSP
# Outline: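 Cell-free TR-FRET binding assay with extracted human RARalpha in antagonist mode, read 2 h after dosing. Loss of signal was fitted relative to DMSO; the primary screen used 25 uM in duplicate, with concentration series on follow-up.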
# [8] = biological target: rat Mineralocorticoid Receptor (MR), Nr3c2 (gene 25672) (UniProt P22199); assay: NVS_NR_rMR: NovaScreen (NVS) Nuclear Receptor Binding Assay for rat Mineralocorticoid Receptor (MR) (AID 2283355)
# Sequence of rat Mineralocorticoid Receptor (MR), Nr3c2 (gene 25672) (P22199 whole entry, looked up): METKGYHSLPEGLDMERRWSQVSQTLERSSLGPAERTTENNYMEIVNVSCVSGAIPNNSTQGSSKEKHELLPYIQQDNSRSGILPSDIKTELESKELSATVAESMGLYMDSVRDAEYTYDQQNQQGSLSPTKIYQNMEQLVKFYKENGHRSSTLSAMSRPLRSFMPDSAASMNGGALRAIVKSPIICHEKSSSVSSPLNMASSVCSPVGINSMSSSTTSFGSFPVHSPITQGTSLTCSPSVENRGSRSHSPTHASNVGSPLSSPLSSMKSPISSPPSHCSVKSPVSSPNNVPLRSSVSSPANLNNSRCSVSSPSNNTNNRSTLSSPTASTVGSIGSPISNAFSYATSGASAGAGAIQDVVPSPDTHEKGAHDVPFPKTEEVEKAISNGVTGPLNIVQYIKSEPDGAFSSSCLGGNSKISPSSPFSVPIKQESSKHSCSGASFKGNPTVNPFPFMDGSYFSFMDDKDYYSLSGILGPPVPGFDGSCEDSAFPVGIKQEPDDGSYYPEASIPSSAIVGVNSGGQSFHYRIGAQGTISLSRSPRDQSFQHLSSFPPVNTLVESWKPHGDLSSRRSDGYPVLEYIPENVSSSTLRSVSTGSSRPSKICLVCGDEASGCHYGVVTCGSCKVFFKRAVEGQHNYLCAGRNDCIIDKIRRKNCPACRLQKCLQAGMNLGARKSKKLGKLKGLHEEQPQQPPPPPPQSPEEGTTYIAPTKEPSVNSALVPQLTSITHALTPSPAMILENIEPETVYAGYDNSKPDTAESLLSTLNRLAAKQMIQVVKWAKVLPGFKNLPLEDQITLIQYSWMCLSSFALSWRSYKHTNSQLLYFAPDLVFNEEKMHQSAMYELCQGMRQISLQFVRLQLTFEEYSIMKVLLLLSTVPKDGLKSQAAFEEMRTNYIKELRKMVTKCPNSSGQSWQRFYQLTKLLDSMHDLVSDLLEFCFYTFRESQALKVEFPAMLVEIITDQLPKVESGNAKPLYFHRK
# Outline: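 Cell-free radioligand binding to mineralocorticoid receptor from adrenalectomized rat brain supernatant, scintillation counting after 24 h. Primary screen in duplicate at 25 uM; actives retested in concentration series. Loss of specific binding versus DMSO.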
smiles,measurement,setting,value
COc1ccc(-n2nc(C(F)F)cc2-c2ccc(S(C)=O)cc2)cc1 (centres undefined),outcome,[1],inactive
Cc1ccc(S(=O)(=O)O)cc1C,outcome,[1],inactive
same,outcome,PGR (gene 5241),inactive
COC(=O)CC(=O)OC,outcome,[1],inactive
same,outcome,[2],inactive
same,outcome,[3],inactive
same,outcome,PGR (gene 5241),inactive
O=C(NS(=O)(=O)/C=C/c1ccccc1)c1ccc(F)cc1Cl,outcome,[1],inactive
same,outcome,[2],inactive
same,outcome,[3],inactive
CCC(C)(C)C(=O)O[C@H]1C[C@@H](C)C=C2C=C[C@H](C)[C@H](CC[C@@H]3C[C@@H](O)CC(=O)O3)[C@H]21,outcome,[1],inactive
same,outcome,[2],inactive
same,outcome,[3],inactive
CCCCC(CC)COC(=O)CCCCCCCCC(=O)OCC(CC)CCCC (centres undefined),AC50,[1],0.949 µM (active)
COC(=O)c1ccccc1O,outcome,[2],inactive
same,outcome,[3],inactive
C=CCCCCCCCCC(=O)O,outcome,[1],inactive
same,outcome,[2],inactive
same,outcome,[3],inactive
O=C1CCCCCN1,outcome,[4],inactive
CC(O)CN(CCN(CC(C)O)CC(C)O)CC(C)O (centres undefined),outcome,[4],inactive
CCOc1cccc(-n2cc(C(=O)N3CCN(c4cc(C(=O)O)c5ccccc5c4)CC3)nc2-c2ccc(C)cc2)c1,AC50,[5],23.9 µM (active)
same,outcome,[6],inactive
CNCc1ccc(NC(=O)c2c[nH]c3c2C(=O)CCC3)cc1,outcome,[4],inactive
same,outcome,PGR (gene 5241),inactive
Nc1nc2ncc(CNc3ccc(C(=O)N[C@@H](CCC(=O)O)C(=O)O)cc3)nc2c(=O)[nH]1,outcome,[5],inactive
same,outcome,[6],inactive
same,outcome,[4],inactive
CCNc1ccccc1,outcome,[5],inactive
same,outcome,[6],inactive
same,outcome,[4],inactive
CC1(C)C(=O)N(Br)C(=O)N1Br,outcome,[5],inactive
same,outcome,[6],inactive
O=C1OC(=O)C2C3C=CC(C3)C12 (centres undefined),outcome,[7],inactive
Fc1ccccc1[C@@H](F)COC1CCC(Nc2ncnc3[nH]ncc23)CC1 (some centres undefined),AC50,[5],33.2 µM (active)
same,AC50,[6],50 µM (active)
O=C(O)c1cc(N=Nc2ccc(S(=O)(=O)Nc3ccccn3)cc2)ccc1O,AC50,PGR (gene 5241),36.5 µM (active)
O=C(OC[C@H]1O[C@@H](OC(=O)c2cc(O)c(O)c(OC(=O)c3cc(O)c(O)c(O)c3)c2)[C@H](OC(=O)c2cc(O)c(O)c(OC(=O)c3cc(O)c(O)c(O)c3)c2)[C@@H](OC(=O)c2cc(O)c(O)c(OC(=O)c3cc(O)c(O)c(O)c3)c2)[C@@H]1OC(=O)c1cc(O)c(O)c(OC(=O)c2cc(O)c(O)c(O)c2)c1)c1cc(O)c(O)c(OC(=O)c2cc(O)c(O)c(O)c2)c1,AC50,PGR (gene 5241),6.13 µM (active)
CC(=O)OCCC(C)C,outcome,PGR (gene 5241),inactive
O=C(CCCCCCCCc1cccnc1)N1CCC(C=C(c2ccccc2)c2ccccc2)CC1,AC50,[5],27.5 µM (active)
same,outcome,[6],inactive
same,outcome,[7],inactive
C1=CCCC=CCCC=CCC1,outcome,[4],inactive
Cc1ccc(O)cc1,outcome,[5],inactive
same,outcome,[6],inactive
CC(C)(O)c1coc(S(=O)(=O)NC(=O)Nc2c3c(cc4c2CCC4)CCC3)c1,outcome,PGR (gene 5241),inactive
CCCCC(CC)COC(=O)c1ccc(C(=O)OCC(CC)CCCC)cc1 (centres undefined),outcome,[5],inactive
same,outcome,[6],inactive
CCOC(=O)c1ccc(C2CCC(NC[C@H](O)COc3ccc(O)c(NS(C)(=O)=O)c3)CC2)cc1 (some centres undefined),outcome,[4],inactive
CCc1cc(SCc2sc(-c3ccc(C(F)(F)F)cc3)nc2CN2CCN(c3ccc(OC)cc3)CC2)ccc1OCC(=O)O,outcome,PGR (gene 5241),inactive
CCCCCCc1ccc(O)cc1O,AC50,[5],92.3 µM (active)
same,AC50,[6],77.9 µM (active)
Oc1ccc2c(c1)-c1ccccc1C2,AC50,[5],35.1 µM (active)
same,AC50,[6],50 µM (active)
same,outcome,[8],inactive
same,AC50,[4],12.7 µM (active)
same,AC50,PGR (gene 5241),9.66 µM (active)
CCCC(=O)OCC,outcome,[2],inactive
same,outcome,[3],inactive
same,outcome,[4],inactive
CCCN(C1CCN(C(=O)C2CCNCC2)CC1)[C@@H]1CCc2ccc(OC)cc2C1,outcome,[5],inactive
same,outcome,[6],inactive
Cc1c(-c2cccnc2)c2ccccc2n1CCCCC(=O)O,outcome,PGR (gene 5241),inactive
O=C(O)c1cccc(N(Cc2cccnc2)c2ccc(OC(F)F)c(OC(F)F)c2)c1,AC50,[5],37.1 µM (active)
same,outcome,[6],inactive
same,AC50,PGR (gene 5241),4.96 µM (active)
CC[C@H]1OC(=O)[C@H](C)[C@@H](O[C@H]2C[C@@](C)(OC)[C@@H](O)[C@H](C)O2)[C@H](C)[C@@H](O[C@@H]2O[C@H](C)C[C@H](N(C)C)[C@H]2O)[C@](C)(O)C[C@@H](C)C(=O)[C@H](C)[C@@H](O)[C@]1(C)O,outcome,[4],inactive
C1N2CN3CN1CN(C2)C3,outcome,[5],inactive
same,outcome,PGR (gene 5241),inactive
CCOCCOCCOCCO,outcome,[4],inactive
CC(C)CCCCCCOC(=O)c1ccc(C(=O)OCCCCCCC(C)C)c(C(=O)OCCCCCCC(C)C)c1,outcome,[4],inactive
CN(C)c1ccc(N=NS(=O)(=O)O)cc1,outcome,[5],inactive
same,outcome,[6],inactive
Cc1[nH]cnc1C[C@H]1CCc2c(C)c3ccccc3n2C1=O,outcome,[4],inactive
